Test [1] addresses Glutathione peroxidase 1 (Homo sapiens) (UniProt P07203). Put plainly: Primary qHTS Assay for Inhibitors of Recombinant Selenoprotein Glutathione Peroxidase 1 (GPX1) (AID 1845191). Further: nearly all actives have a fitted effect of over 65% in size. The gist of the method: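 GR-coupled assay: compounds preincubated 30 min at room temperature with GPX1, then reaction started with CHP; final 10 nM GPX1, 1 mM GSH, 0.5 mM CHP, 0.5 mM NADPH, 100 nM GR, 0.01% BSA, pH 7.5 Tris buffer. NADPH fluorescence (340/450 nm) read at 0 and 15 min.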
(Quantitative high-throughput screening tests each substance at several concentrations.)

Test [2] concerns the target Phospholipid hydroperoxide glutathione peroxidase GPX4 (Homo sapiens) (UniProt P36969). The test can be described thus: Primary qHTS Assay for Inhibitors of Recombinant Selenoprotein Glutathione Peroxidase 4 (GPX4) (AID 1845192). Further: nearly all actives have a fitted effect of over 65% in size. On activity change, negative = inhibition: on the % scale 0 is the no-effect control and ±100 the full control effect. The gist of the method:
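GR-coupled assay: recombinant GPX4 preincubated 30 min with compound at room temperature; final 200 nM GPX4, 1 mM GSH, 0.5 mM cumene hydroperoxide, 0.5 mM NADPH, 100 nM GR, 0.01% BSA, pH 7.5 Tris. NADPH fluorescence (340/450 nm) read at 0 and 15 min.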

The target in test [3] is Nuclear receptor subfamily 1 group I member 3 (Homo sapiens) (UniProt Q14994). Put plainly: Primary qHTS for antagonist of constitutive androstane receptor (CAR) against the NCATS DSHEA and TCM libraries (AID 1794836).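 Further: HepG2 cells stably expressing hCAR with CYP2B6 luciferase reporter stimulated by CITCO.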 The gist of the method:
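HepG2-CYP2B6-hCAR cells, attached 5 h, given compounds plus CITCO agonist […], incubated 24 h at 37 C. Luciferase luminescence read, multiplexed with CellTiter-Fluor viability (Ex/Em 405/540 nm).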

Test [4] addresses Metallo-beta-lactamase type 2 (Klebsiella pneumoniae) (UniProt C7C422). The test can be described thus: qHTS to identify inhibitors of the New Delhi Metallo-beta-lactamase (NDM): assay validation screen against the NCATS LOPAC Collection (AID 1794843).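 Further: nitrocefin turnover by NDM-1 measured as 485 nm absorbance at plateau; on the % scale 0 is the no-effect control and ±100 the full control effect.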 A digest of the protocol: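 NDM-1 at 2 nM final in 50 mM HEPES pH 7.0, 1 uM ZnSO4, 0.01% Tween20, preincubated with LOPAC compounds pinned in DMSO; 50 uM nitrocefin (stock) added. Hydrolysis read as absorbance at 485 nm in the plateau phase.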

Test [5] can be described thus: Quantitative High-Throughput drug screen in 47 multiple myeloma cell lines against the NCATS MIPE library collection: FR4_PLB cell viability assay (AID 1918924; further: nearly all actives have a fitted effect of over 35% in size). The gist of the method: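 Myeloma cell lines, 500 cells per well, exposed to MIPE 4.0 library compounds for 48 h at 37C, 5% CO2. Viability from ATP by CellTiter-Glo luminescence; normalised to DMSO (100%) and media-only (0%) wells.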

Test [6] in a line: Quantitative High-Throughput drug screen in 47 multiple myeloma cell lines against the NCATS MIPE library collection: Delta47_JCRB cell viability assay (AID 1918925; further: nearly all actives have a fitted effect of over 45% in size). The gist of the method:
(§1)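 qHTS of the MIPE 4.0 collection: 500 myeloma cells/well, 48 h drug exposure at 37C in 5% CO2, then CellTiter-Glo for 5 min at room temperature before luminescence reading.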

The nature of test [7]: Quantitative High-Throughput drug screen in 47 multiple myeloma cell lines against the NCATS MIPE library collection: EJM_DSMZ cell viability assay (AID 1918926; further: nearly all actives have a fitted effect of over 30% in size). A digest of the protocol: as §1
Test [8] can be described thus: Quantitative High-Throughput drug screen in 47 multiple myeloma cell lines against the NCATS MIPE library collection: AMO1_DSMZ cell viability assay (AID 1918927; further: nearly all actives have a fitted effect of over 30% in size). The gist of the method:
as §1

The nature of test [9]: Quantitative High-Throughput drug screen in 47 multiple myeloma cell lines against the NCATS MIPE library collection: ARP1_JJKsccF8 cell viability assay (AID 1918928; further: nearly all actives have a fitted effect of over 40% in size; further: potency means the concentration at half of the fitted maximal effect). A digest of the protocol:
(§2)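 Myeloma cells at 500 per well in 1536-well format treated with MIPE 4.0 library by pin transfer for 48 h at 37C, 5% CO2. Viability from ATP luminescence (CellTiter-Glo), normalized to DMSO (100%) and media-only (0%) wells.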

Test [10] in a line: Quantitative High-Throughput drug screen in 47 multiple myeloma cell lines against the NCATS MIPE library collection: ARD_JJKsccE7 cell viability assay (AID 1918929). The gist of the method: as §1
Test [11] can be described thus: Quantitative High-Throughput drug screen in 47 multiple myeloma cell lines against the NCATS MIPE library collection: KMM1_JCRB cell viability assay (AID 1918960). Further: nearly all actives have a fitted effect of over 30% in size. A digest of the protocol:
as §2

Test [12] addresses Luciferin 4-monooxygenase (Photinus pyralis) (UniProt P08659). The test can be described thus: Primary firefly luciferase (FLuc) qHTS assay for identification of artifact compounds. (AID 1845220).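 Further: plate controls were DMSO vehicle for no effect and no enzyme for full effect; nearly all actives have a fitted effect of over 60% in size.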 The note with it: outcome: dose series up to 54.1 µM unless noted. A digest of the protocol: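 D-luciferin and ATP (10 uM each, final) in Tris acetate buffer pH 7.6 were incubated with compounds for 15 min at room temperature. The reaction was started with 10 nM Photinus pyralis luciferase and luminescence read after 5 min. Percent inhibition was fitted to a 4-parameter Hill equation.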

Test [13] can be described thus: Primary fluorescence-based thiol-reactive (MSTI) qHTS assay for identification of artifact compounds. (AID 1845221).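 Further: thiol-reactive compounds lower the probe fluorescence signal; nearly all actives have a fitted effect of over 65% in size.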 The gist of the method:
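MSTI probe at 4 uM final in 2% DMSO/PBS pH 7.4; compounds, 1 h at room temperature in dark. Fluorescence Ex/Em 525/598 nm, normalised to Acetyl-MSTI and MSTI, fitted to 4-parameter Hill.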

The nature of test [14]: Primary redox qHTS assay for identification of artifact compounds. (AID 1845223). The gist of the method: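 Amplex Red (25 uM) and HRP (250 mU/mL) in HBSS, with compounds for 15 min, then 250 uM DTT for 30 min, room temperature, dark. Fluorescence 525/598 nm read; normalized to DMSO and 10 uM DA3003; Hill fit.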
Test [15] is described as follows: NCATS anti-infectives library activity on HEK293 viability as a counter-qHTS vs the C. elegans viability qHTS (AID 1745854).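 Further: HEK293 cells exposed to compounds for 24 hr before the viability read; on the % scale 0 is the no-effect control and ±100 the full control effect.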 The gist of the method:
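HEK293 cells (1,500/well) exposed 24 hr at 37C to 1:5 titrations, up to 41.7 uM final; counter-screen to a C. elegans viability qHTS. Viability by CellTiter-Glo luminescence after 10 min at room temperature; digitonin as control.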

Test [16] has as its target Catechol O-methyltransferase (Homo sapiens) (UniProt P21964). The test can be described thus: Confirmatory Screen for Target Class Profiling of Small Molecule Inhibitors of Methyltransferases (AID 1745852). On activity change, negative = inhibition: on the % scale 0 is the no-effect control and ±100 the full control effect. To be noted: MTase-Glo luminescence, SAH detection, recombinant enzyme; measured here: COMT max response; stronger effect = lower value.
In test [17] the target is Guanidinoacetate N-methyltransferase (Homo sapiens) (UniProt Q14353). The test is described as above. The note with it: MTase-Glo luminescence, SAH detection, recombinant enzyme; at 57.3 µM (top of the series).
Test [18] concerns the target Nicotinamide N-methyltransferase (Homo sapiens) (UniProt P40261). Described as above. The note with it: MTase-Glo luminescence, SAH detection, recombinant enzyme; measured here: NNMT max response; stronger effect = lower value.
In test [19] the target is Phenylethanolamine N-methyltransferase (Homo sapiens) (UniProt P11086). Described as above. To be noted: MTase-Glo luminescence, SAH detection, recombinant enzyme; measured here: PNMT max response; stronger effect = lower value.

Inconclusive results are not listed. Calls of active or inactive are those of the source. The call rests on the fitted dose curve; in most records, active means well fitted curve in the direction sought with a large enough effect; inconclusive means small, poorly fitted or top-dose-only effect, or another doubt; inactive means no such curve, though single readings can be large; an effect the other way counts as inactive or inconclusive.

Sequence of Glutathione peroxidase 1 (Homo sapiens) (P07203 whole entry, looked up): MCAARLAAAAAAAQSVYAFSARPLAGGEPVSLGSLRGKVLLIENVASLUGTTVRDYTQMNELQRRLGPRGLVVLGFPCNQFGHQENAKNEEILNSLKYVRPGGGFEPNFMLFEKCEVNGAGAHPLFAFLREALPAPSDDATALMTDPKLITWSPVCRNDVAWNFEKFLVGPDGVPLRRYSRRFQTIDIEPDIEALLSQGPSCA
Sequence of Metallo-beta-lactamase type 2 (Klebsiella pneumoniae) (C7C422 whole entry, looked up): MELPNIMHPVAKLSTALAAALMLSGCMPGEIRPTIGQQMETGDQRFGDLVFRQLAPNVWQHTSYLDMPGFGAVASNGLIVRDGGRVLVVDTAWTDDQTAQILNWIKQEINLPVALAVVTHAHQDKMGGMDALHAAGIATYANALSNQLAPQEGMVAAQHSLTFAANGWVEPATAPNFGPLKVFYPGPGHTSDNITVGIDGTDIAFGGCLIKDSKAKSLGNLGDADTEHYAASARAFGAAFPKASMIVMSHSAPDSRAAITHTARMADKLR
Sequence of Phospholipid hydroperoxide glutathione peroxidase GPX4 (Homo sapiens) (P36969 whole entry, looked up): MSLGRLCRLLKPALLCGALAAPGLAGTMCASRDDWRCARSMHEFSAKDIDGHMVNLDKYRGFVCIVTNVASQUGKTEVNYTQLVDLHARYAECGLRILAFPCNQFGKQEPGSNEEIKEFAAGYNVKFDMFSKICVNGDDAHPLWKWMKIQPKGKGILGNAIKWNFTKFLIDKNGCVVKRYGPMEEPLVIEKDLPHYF
Sequence of Nuclear receptor subfamily 1 group I member 3 (Homo sapiens) (Q14994 whole entry, looked up): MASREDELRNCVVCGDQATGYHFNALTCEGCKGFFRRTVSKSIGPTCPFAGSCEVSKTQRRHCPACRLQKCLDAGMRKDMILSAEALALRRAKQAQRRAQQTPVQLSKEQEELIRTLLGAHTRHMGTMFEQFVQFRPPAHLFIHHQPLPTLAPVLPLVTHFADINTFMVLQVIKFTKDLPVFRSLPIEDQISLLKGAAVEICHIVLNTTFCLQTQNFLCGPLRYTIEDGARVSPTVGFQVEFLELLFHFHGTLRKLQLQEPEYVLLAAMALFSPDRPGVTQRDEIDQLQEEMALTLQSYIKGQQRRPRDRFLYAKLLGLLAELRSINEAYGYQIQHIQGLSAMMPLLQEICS
Sequence of Nicotinamide N-methyltransferase (Homo sapiens) (P40261 whole entry, looked up): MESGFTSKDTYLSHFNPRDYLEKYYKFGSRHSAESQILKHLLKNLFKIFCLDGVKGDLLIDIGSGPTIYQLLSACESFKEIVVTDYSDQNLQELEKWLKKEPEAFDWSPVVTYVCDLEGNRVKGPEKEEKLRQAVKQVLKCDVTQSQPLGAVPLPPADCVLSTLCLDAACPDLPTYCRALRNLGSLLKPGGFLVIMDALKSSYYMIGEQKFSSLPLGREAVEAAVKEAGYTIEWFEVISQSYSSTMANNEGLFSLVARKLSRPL
Sequence of Phenylethanolamine N-methyltransferase (Homo sapiens) (P11086 whole entry, looked up): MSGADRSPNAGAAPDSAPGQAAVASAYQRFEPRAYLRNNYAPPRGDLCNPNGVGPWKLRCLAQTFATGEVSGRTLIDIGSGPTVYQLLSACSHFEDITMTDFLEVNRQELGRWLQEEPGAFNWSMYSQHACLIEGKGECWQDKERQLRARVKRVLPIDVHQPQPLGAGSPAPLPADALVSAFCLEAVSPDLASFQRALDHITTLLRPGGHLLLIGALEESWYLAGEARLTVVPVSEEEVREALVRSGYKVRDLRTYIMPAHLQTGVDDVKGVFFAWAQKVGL
Sequence of Catechol O-methyltransferase (Homo sapiens) (P21964 whole entry, looked up): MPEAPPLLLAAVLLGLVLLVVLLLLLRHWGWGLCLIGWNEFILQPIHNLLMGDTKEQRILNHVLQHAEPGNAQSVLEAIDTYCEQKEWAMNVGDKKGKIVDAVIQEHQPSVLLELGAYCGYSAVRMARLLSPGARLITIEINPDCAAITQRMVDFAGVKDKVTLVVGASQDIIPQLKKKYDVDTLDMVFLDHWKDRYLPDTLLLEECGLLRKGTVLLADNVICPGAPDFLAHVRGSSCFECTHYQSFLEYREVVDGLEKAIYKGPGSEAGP

Take `Nc1ccc([As](=O)(O)O)cc1`: the Potency entry in [1] and in test [2] was “inactive” in each case.
Consider `O=C(O)c1cc(O)c(O)c(O)c1`, for which the outcome in [3] was “inactive”.
As to `CC(C)[C@H]1C(=O)N2CCC[C@H]2[C@]2(O)O[C@](NC(=O)[C@@H]3C[C@@H]4c5cccc6[nH]cc(c56)C[C@H]4N(C)C3)(C(C)C)C(=O)N12`, the Potency result in test [1] was “inactive”.
With `CCCCCN(C)CCC(O)(P(=O)(O)O)P(=O)(O)O`, in test [4], the outcome was “inactive”. Further, the Potency result in [1] and in test [2] was “inactive” in each case.
Consider `CCC1(c2ccc(N)cc2)CCC(=O)NC1=O` (centres undefined), for which the outcome in [4] is “inactive”. Moreover, the Potency result in test [1], in [2], in test [5], in test [6], in test [7] and in test [8] was “inactive” in each case. The Potency result in test [9], in test [10] and in test [11] was “inactive” each time.
Consider `CC(C)c1cccc(C(C)C)c1O`, for which, in test [4], the outcome was “inactive”. For the same molecule, the Potency result in test [1], in test [2], in test [5], in [6], in test [7] and in test [8] was “inactive” in each case. The Potency result in [9], in [10] and in test [11] was “inactive” in each case.
Take `COC1CC(=C(c2cccs2)c2cccs2)C[N+](C)(C)C1` (centres undefined): the Potency entry in test [1] and in [2] was “inactive” each time.
As to `CCCCCCCCCCCCCCCC(=O)O`, in [3], the outcome was “inactive”.
Regarding `CC(NC(C)(C)C)C(=O)c1cccc(Cl)c1` (centres undefined), the outcome in [4], in test [12], in test [13] and in test [14] was “inactive” each time. The Potency entry in test [1], in test [2], in test [5], in [7] and in test [8] was “inactive” throughout. Further, in [9], the Potency was 13.2 µM (active).
For the molecule `COc1ccc2c(c1OC)C(=O)O[C@H]2[C@@H]1c2cc3c(cc2CCN1C)OCO3`, the outcome in test [4] is “inactive”. The Potency entry in test [1] and in [2] was “inactive” each time.
Turning to `O=C1OC(c2ccc(O)c(S(=O)(=O)O)c2)(c2ccc(O)c(S(=O)(=O)O)c2)c2c(Br)c(Br)c(Br)c(Br)c21`, the Potency entry in [1] is “inactive”.
With `CC(C)(C)NCC(O)c1ccccc1Cl` (centres undefined), the outcome in [15] and in test [4] was “inactive” throughout. The Potency result in [1] and in test [2] was “inactive” each time.
Consider `NCCc1ccc(O)cc1`, for which the activity was -7.57% in test [16], -9.22% in test [18] and -8.79% in test [19]. Also, the activity change, negative = inhibition in [17] was 0.255%. In test [4], the outcome was “inactive”. Also, the Potency result in test [1] and in test [2] was “inactive” in each case.
With `C[C@]12Cc3cn[nH]c3C[C@@H]1CC[C@@H]1[C@@H]2CC[C@@]2(C)[C@H]1CC[C@]2(C)O`, the Potency result in test [1] and in test [2] was “inactive” in each case.
Take `CCc1cc2c(s1)-n1c(C)nnc1CN=C2c1ccccc1Cl`: the Potency entry in test [1] and in test [2] was “inactive” each time.

For the origin of these results see PubChem BioAssay (NCATS).
